The full ranking holds about 33,000 sequences; the median of “E-score (-0.5 to 0.5)” is about -0.0059, and the highest 2% start at about 0.26. Many of the other results were omitted from the sample, so the highest values are more common in it than they were.
The sequences below were run against T1, Cin5 (UniProt P40917) (assay: PBM E-score (8-mer binding enrichment) (E-score (-0.5 to 0.5)); higher = stronger / more preferred TF binding). Conditions: protein concentration: 100 nM; construct: GST-full length.
T1 sequence: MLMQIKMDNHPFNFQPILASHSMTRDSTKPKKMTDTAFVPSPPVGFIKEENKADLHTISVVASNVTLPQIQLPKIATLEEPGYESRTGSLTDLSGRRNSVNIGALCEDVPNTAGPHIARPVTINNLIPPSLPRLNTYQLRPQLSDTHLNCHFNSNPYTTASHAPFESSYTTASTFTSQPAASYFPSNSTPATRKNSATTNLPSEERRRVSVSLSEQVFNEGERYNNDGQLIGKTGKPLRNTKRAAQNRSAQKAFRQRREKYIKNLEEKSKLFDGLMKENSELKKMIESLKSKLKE
Protocol: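 Universal 'all 10-mer' protein binding microarrays (Agilent AMADID 015681) probed with GST-tagged S. cerevisiae TFs (full-length or DBD) made by in vitro transcription/translation (PURExpress), about 100-200 nM. Bound TF was detected with fluorescent anti-GST. Each ungapped 8-mer (which stands for itself and its reverse complement) is scored by the PBM enrichment score (E-score), a modified Wilcoxon-Mann-Whitney statistic from -0.5 to +0.5, computed with the Universal PBM Analysis Suite. Scale: above 0.35 generally sequence-specific binding.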
In the case of GATTAAGA, the “PBM E-score” value is reported as 0.104.
With GCCTAAGC the “PBM E-score” value was -0.181.
ATTACGGG was tested, and the “PBM E-score” value was 0.103.
With CATCCCTA the “PBM E-score” value was 0.122.
ATTAGTCG was tested, and the “PBM E-score” value was 0.193.
AGGCCAGA was tested, and the “PBM E-score” value was -0.0898.
ACTGATTA was tested, and the “PBM E-score” value was 0.249.
GAAATCAA was tested, and the “PBM E-score” value was 0.167.
With GTGGAAAA the “PBM E-score” value was 0.0919.
For AAATTACC, the “PBM E-score” value was 0.123.
GAGTGCGA was tested, and the “PBM E-score” value was -0.11.
In the case of TGAGGCCA, the “PBM E-score” value is reported as 0.0508.
With GAGGTCCA the “PBM E-score” value was -0.14.
In the case of CTAGCTAA, the “PBM E-score” value is reported as 0.0272.
For AACCAATA, the “PBM E-score” value was 0.214.
For ACTACGTC, the “PBM E-score” value was 0.00455.
ATATATAG was tested, and the “PBM E-score” value was 0.26.
ATACTACC was tested, and the “PBM E-score” value was -0.0132.
GAAACTGA was tested, and the “PBM E-score” value was -0.17.
For GAACTAGA, the “PBM E-score” value was -0.00859.
For CTGCTTAC, the “PBM E-score” value was 0.402.
CAACTCTG was tested, and the “PBM E-score” value was -0.112.
With GTTGCTGA the “PBM E-score” value was 0.12.
In the case of ATGATTTG, the “PBM E-score” value is reported as 0.123.
CTAGTCAG was tested, and the “PBM E-score” value was -0.0157.
With AAAAAACG the “PBM E-score” value was 0.125.
CTATGAAA was tested, and the “PBM E-score” value was 0.0722.
For TATACAAA, the “PBM E-score” value was 0.169.
In the case of AGCGAGCC, the “PBM E-score” value is reported as -0.0601.
For CTGGCTCA, the “PBM E-score” value was 0.0435.
With GACGCATC the “PBM E-score” value was 0.00795.
For ACTATGTA, the “PBM E-score” value was 0.202.
With AAATACTA the “PBM E-score” value was 0.112.
GCACTCCA was tested, and the “PBM E-score” value was -0.111.
AGGTATTG was tested, and the “PBM E-score” value was 0.126.
With ATGGGACA the “PBM E-score” value was 0.0583.
In the case of AAAGATGA, the “PBM E-score” value is reported as 0.00284.
For CTCGATTA, the “PBM E-score” value was 0.264.
With AGTGGTCC the “PBM E-score” value was -0.116.
GTATTCGA was tested, and the “PBM E-score” value was -0.0476.
In the case of CCTCGGGA, the “PBM E-score” value is reported as -0.13.
In the case of ACTGATAC, the “PBM E-score” value is reported as -0.00272.
With AATAATAA the “PBM E-score” value was 0.305.
For GATGGTAC, the “PBM E-score” value was 0.0499.
In the case of GGTAAGTA, the “PBM E-score” value is reported as -0.00023.
CGGTAATC was tested, and the “PBM E-score” value was -0.0552.
ATTGTCGC was tested, and the “PBM E-score” value was 0.0313.
In the case of AAATTATC, the “PBM E-score” value is reported as 0.278.
In the case of GCACTGCA, the “PBM E-score” value is reported as -0.0484.
With GTCAGCCA the “PBM E-score” value was 0.07.
AGGAACGA was tested, and the “PBM E-score” value was -0.244.
For GGCTGCAA, the “PBM E-score” value was -0.0216.
With AATGGCTA the “PBM E-score” value was 0.274.
With AGGCCACG the “PBM E-score” value was -0.155.
GGGAATCA was tested, and the “PBM E-score” value was -0.0779.
For CCTTTAAG, the “PBM E-score” value was -0.107.
For ACAATACG, the “PBM E-score” value was 0.05.
In the case of GTTAGATA, the “PBM E-score” value is reported as 0.113.
For AGTTGAAG, the “PBM E-score” value was -0.00489.
With ACCCATTG the “PBM E-score” value was -0.0482.
In the case of ATATGAAA, the “PBM E-score” value is reported as 0.259.
In the case of AATGTAAT, the “PBM E-score” value is reported as 0.301.
For CGATATGA, the “PBM E-score” value was 0.0193.
In the case of CCGGGGCC, the “PBM E-score” value is reported as -0.242.
For AACAAATA, the “PBM E-score” value was 0.278.
AATATTGA was tested, and the “PBM E-score” value was 0.172.
In the case of CCTTCATA, the “PBM E-score” value is reported as 0.0109.
CACCCAGG was tested, and the “PBM E-score” value was -0.237.
In the case of AACAAGAT, the “PBM E-score” value is reported as 0.146.
CTTACTAC was tested, and the “PBM E-score” value was 0.202.
With CTATCAAA the “PBM E-score” value was 0.199.
In the case of TGAGACCA, the “PBM E-score” value is reported as -0.078.
For GGGTCCAA, the “PBM E-score” value was -0.0685.
For GTAGATAA, the “PBM E-score” value was 0.28.
With GTGCCGTA the “PBM E-score” value was 0.0613.
With ATGGAATC the “PBM E-score” value was 0.242.
In the case of ATTATACA, the “PBM E-score” value is reported as 0.123.
AATATTAA was tested, and the “PBM E-score” value was 0.304.
In the case of AGGATATA, the “PBM E-score” value is reported as 0.152.
For CGGTTCTC, the “PBM E-score” value was -0.217.
With CAGTCAGC the “PBM E-score” value was -0.0612.
With CTGGAGAA the “PBM E-score” value was -0.202.
With AGCGTCAG the “PBM E-score” value was -0.124.
In the case of AGTATAAA, the “PBM E-score” value is reported as 0.282.
ATACGTAA was tested, and the “PBM E-score” value was 0.386.
For AATTACGG, the “PBM E-score” value was 0.141.
GACTCGTA was tested, and the “PBM E-score” value was -0.2.
GTGCCAAC was tested, and the “PBM E-score” value was -0.0934.
With CTATTATA the “PBM E-score” value was 0.142.
In the case of ATGATTAA, the “PBM E-score” value is reported as 0.256.
In the case of ATATATAA, the “PBM E-score” value is reported as 0.335.
For CTTACAAA, the “PBM E-score” value was 0.192.
For AAGTCTAA, the “PBM E-score” value was -0.0864.
For CTCAGCGC, the “PBM E-score” value was 0.0746.
With ATTAATCA the “PBM E-score” value was 0.263.
In the case of GAATCTGA, the “PBM E-score” value is reported as -0.0334.
CCCACAGC was tested, and the “PBM E-score” value was -0.192.
For TCTAATAA, the “PBM E-score” value was 0.0206.
For CAGTAATC, the “PBM E-score” value was 0.15.
ATAAATAA was tested, and the “PBM E-score” value was 0.321.
With AAATTATG the “PBM E-score” value was 0.24.
With AGTATTAA the “PBM E-score” value was 0.242.
In the case of ATTATACC, the “PBM E-score” value is reported as 0.187.
CTCAACAA was tested, and the “PBM E-score” value was 0.197.
For CATATATG, the “PBM E-score” value was 0.114.
For ATAAGCAT, the “PBM E-score” value was 0.118.
In the case of CCACTTAC, the “PBM E-score” value is reported as 0.303.
For ATTGAGTA, the “PBM E-score” value was 0.262.
With AGGGGTGC the “PBM E-score” value was -0.088.
With ATAACCAA the “PBM E-score” value was 0.258.
In the case of ATAGATAG, the “PBM E-score” value is reported as 0.0352.
ACAATACT was tested, and the “PBM E-score” value was 0.237.
ATTAATAA was tested, and the “PBM E-score” value was 0.336.
With ACGCAATA the “PBM E-score” value was 0.209.
For AATCTACC, the “PBM E-score” value was 0.138.
ACGGTGGA was tested, and the “PBM E-score” value was -0.285.
In the case of CATGATGA, the “PBM E-score” value is reported as 0.173.
With TACATTAA the “PBM E-score” value was 0.262.
CAAAAGTC was tested, and the “PBM E-score” value was -0.0102.
For ACGTCAGT, the “PBM E-score” value was -0.12.
With ATATAAAT the “PBM E-score” value was 0.28.
In the case of TCATATGA, the “PBM E-score” value is reported as 0.272.
ATTACCTA was tested, and the “PBM E-score” value was 0.349.
In the case of AATATTAC, the “PBM E-score” value is reported as 0.294.
With CGGTACTC the “PBM E-score” value was -0.161.
For ATCTTTAA, the “PBM E-score” value was 0.0357.
In the case of GACGGTCC, the “PBM E-score” value is reported as -0.201.
In the case of ATTACAAT, the “PBM E-score” value is reported as 0.153.
In the case of CGGCAGTC, the “PBM E-score” value is reported as 0.0575.
For CATATTTA, the “PBM E-score” value was 0.157.
CTTGAGCA was tested, and the “PBM E-score” value was -0.216.
With GAATGAGA the “PBM E-score” value was 0.115.
In the case of GCATAAAC, the “PBM E-score” value is reported as 0.115.
For CTTAATAC, the “PBM E-score” value was 0.191.
For CGGAACGC, the “PBM E-score” value was 0.0289.
With CTGCTTCA the “PBM E-score” value was -0.153.
In the case of CTTATATC, the “PBM E-score” value is reported as 0.232.
ATATCAAA was tested, and the “PBM E-score” value was 0.166.
For AGATATGA, the “PBM E-score” value was 0.272.
In the case of ATAGATAA, the “PBM E-score” value is reported as 0.267.
For CGTCCTCC, the “PBM E-score” value was -0.139.
With ATTACTAA the “PBM E-score” value was 0.334.
TCCTCGAA was tested, and the “PBM E-score” value was 0.043.
In the case of AGGCAGTG, the “PBM E-score” value is reported as 0.141.
In the case of ACTAATAA, the “PBM E-score” value is reported as 0.221.
GGACATCA was tested, and the “PBM E-score” value was 0.0421.
In the case of TATAGTGA, the “PBM E-score” value is reported as -0.0129.
For AAATCCAA, the “PBM E-score” value was 0.117.
In the case of CTAACTAA, the “PBM E-score” value is reported as 0.15.
With CGCTTAGC the “PBM E-score” value was -0.0166.
CATATATA was tested, and the “PBM E-score” value was 0.322.
For TAATACTA, the “PBM E-score” value was 0.372.
For ATATTATG, the “PBM E-score” value was 0.379.
CCTGCGTA was tested, and the “PBM E-score” value was -0.115.
In the case of AGGAGCCG, the “PBM E-score” value is reported as -0.317.
In the case of AAACATAG, the “PBM E-score” value is reported as -0.0763.
CCGTCGCC was tested, and the “PBM E-score” value was -0.0908.
GTGCTAAA was tested, and the “PBM E-score” value was 0.00722.
In the case of GAAATGAA, the “PBM E-score” value is reported as 0.275.
For GTAAGCAC, the “PBM E-score” value was 0.319.
With AAAATATC the “PBM E-score” value was 0.189.
In the case of AGATCACT, the “PBM E-score” value is reported as 0.112.
In the case of AATCCGGA, the “PBM E-score” value is reported as 0.234.
For AATCAACA, the “PBM E-score” value was 0.348.
With GGACAGGA the “PBM E-score” value was -0.275.
For ACCAATAC, the “PBM E-score” value was 0.104.
For AGCTTACA, the “PBM E-score” value was 0.351.
With ATTGTTAA the “PBM E-score” value was 0.0779.
AGGTCCTC was tested, and the “PBM E-score” value was -0.134.
With CTGCTTCC the “PBM E-score” value was -0.178.
In the case of CGATATTC, the “PBM E-score” value is reported as 0.0444.
For TATCTCCA, the “PBM E-score” value was 0.112.
With GAGTATCA the “PBM E-score” value was -0.0396.
GTAATCAA was tested, and the “PBM E-score” value was 0.392.

Source: the supplement of paper PMC3334620
